This note sets out measurements from PubChem BioAssay (Tox21).

Results filed as inconclusive are left out. Unmarked numbers belong to inactive results. Active and inactive are the calls of the source. Calls follow the shape of the full dose curve.
% is scaled to controls: 0 for no effect and ±100 for the full control effect; potency is read from the fitted curve at half-maximal effect.

This assay deals with estrogen-related receptor alpha (ERRalpha) with PGC-1alpha coactivator, human. The assay is described as follows: qHTS assay to identify small molecule antagonists of the estrogen related receptor signaling pathway with the pleiotropic PPARgamma coactivator (PGC) (AID 1224821). Also: nearly all actives have a fitted effect of over 50% in size.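 As to activity change, negative = inhibition: lower luminescence signal means antagonism of PGC/ERR signalling.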 To be noted: ERR/PGC reporter cell line, luciferase, antagonist mode; series mostly up to 92.2 µM; activity change, negative = inhibition: at the top concentration. The source says: National Center for Advancing Translational Sciences [NCATS]
NIH Chemical Genomics Center [NCGC]
U.S. Environmental Protection Agency [EPA]
National Institutes of Environmental Health Sciences [NIEHS]
National Toxicology Program [NTP]
U.S. Food and Drug Administration [FDA]
Estrogen related receptors (ERRs), the first orphan nuclear receptors discovered, play an important role in the control of cellular energy metabolism. ERRs are required for high-energy production in response to the environmental challenges. The pleiotropic PPARgamma coactivator (PGC) is a major partner of ERR and a key regulator in energy homeostasis. Together they have been implicated in the etiology of metabolic disorders such as Type 2 diabetes and metabolic syndrome. ERR-alpha was also identified as an adverse marker for breast cancer progression; ERR-alpha-positive tumors have a poor prognosis. To screen and to identify environmental compounds that perturb the ERR and PGC/ERR signaling pathways could provide valuable information for potential therapeutic or preventive measures in the treatment of metabolic disease. For identifying PGC/ERR antagonists, PGC/ERR cell line (provided by NTP) has been used to screen LOPAC library.
Tox21 Assay Protocol Summary:
The PGC/ERR cells were dispensed at 2,000 cells/5 ul/well in 1536-well white plates using a Multidrop dispenser. After the assay plates were incubated at a 37 C/5% CO2 incubator for 6 hours, 23 nL of compounds dissolved in DMSO, positive and negative controls or DMSO only was transferred to the assay plate by a pin tool. The plates were incubated at 37 C for 18 hours. 4 ul/well of One-Glo reagent was added into the assay plates using a Flying Reagent Dispenser. After 30 min incubation at room temperature, the luminescence intensity in the plates was measured using a ViewLux plate reader.
Turning to `c1ccc(C2CC2)c(OCC2=NCCN2)c1`, the “activity change, negative = inhibition” value was -1% [at 46.1 µM]. Still for that read-out and setting: the result for `CCCCOC(=O)c1ccccc1C(=O)OCc1ccccc1` reads 0.447%; that for `NCC(CC(=O)O)c1ccc(Cl)cc1` (stereo unspecified), 3.9% [at 46.1 µM].

For the compound `COCCOCCO`, the “activity change, negative = inhibition” value was -15%. Regarding `CC(=O)[C@H]1CC[C@H]2[C@@H]3CC[C@H]4C[C@](C)(O)CC[C@]4(C)[C@H]3CC[C@]12C`, the “activity change, negative = inhibition” value was 2.88% [at 46.1 µM]. In the case of `OCCCBr`, the “activity change, negative = inhibition” value is 6.57%. Still for that read-out and setting: the result for `C=CC(=O)NCNC(=O)C=C` reads 12.1%. Consider `NC(=O)CI`, for which the Potency was 11.9 µM (active). Regarding `c1cc2ccc3cccc4ccc(c1)c2c34`, the “activity change, negative = inhibition” value was 2.3%. Same read-out and setting: the result for `CC(C)=CCOc1c2occc2cc2ccc(=O)oc12` reads -5.7% [at 46.1 µM]; that for `O=S(=O)(O)C(F)(F)C(F)(F)C(F)(F)C(F)(F)F`, -11.1%.
